Holding throughout (assay): yeast three-hybrid, YBZ-1, SC-Leu-His + 0.5 mM 3-AT, 4 days
Common to all, as to conditions: tags: N-Gal4 AD-HA kept; label: inside an RPR1-promoter hybrid RNA with tandem MS2 sites; ssRNA

The target of one assay is PUM1 PUF domain R5-KSC (Homo sapiens, UniProt Q14671 828-1176, C1007K;R1008S;Q1011C). In a few lines:
(§1)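 The interaction score is the log change in variant frequency from input to selection. Scores were computed in log2 with a pseudocount of 1 for absent variants, using Illumina sequencing of PCR-amplified repeat regions. The input came from four days on SC-Leu and the selection from four days on SC-Leu-His + 0.5 mM 3-AT. The cells were strain YBZ-1 (LexA–MS2 coat fusion, HIS3 reporter) co-expressing Pumilio-1 PUF domain libraries and matching RNA elements from a centromeric plasmid.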

For the next assay, the target named is PUM1 PUF domain R5-KLT (Homo sapiens, UniProt Q14671 828-1176, C1007K;R1008L;Q1011T). In a few lines:
as §1

The target in another assay is PUM1 PUF domain R5-RCS (Homo sapiens, UniProt Q14671 828-1176, C1007R;R1008C;Q1011S). Put shortly: as §1
The target in the next assay is PUM1 PUF domain R1-TTR (Homo sapiens, UniProt Q14671 828-1176, S863T;R864T;Q867R). Put shortly:
as §1

For another assay, the target named is PUM1 PUF domain R4-VGL (Homo sapiens, UniProt Q14671 828-1176, N971V;H972G;Q975L). In a few lines:
as §1

In the next assay the target is PUM1 PUF domain R3-GCW (Homo sapiens, UniProt Q14671 828-1176, C935G;R936C;Q939W). Put shortly: as §1
The target of a further assay is PUM1 PUF domain R4-GRI (Homo sapiens, UniProt Q14671 828-1176, N971G;H972R;Q975I). In a few lines:
as §1

Another assay deals with PUM1 PUF domain R4-APA (Homo sapiens, UniProt Q14671 828-1176, N971A;H972P;Q975A). Put shortly:
as §1

A further assay addresses T1, PUM1 PUF domain R6-RWG (Homo sapiens, UniProt Q14671 828-1176, N1043R;Y1044W;Q1047G).
T1 sequence: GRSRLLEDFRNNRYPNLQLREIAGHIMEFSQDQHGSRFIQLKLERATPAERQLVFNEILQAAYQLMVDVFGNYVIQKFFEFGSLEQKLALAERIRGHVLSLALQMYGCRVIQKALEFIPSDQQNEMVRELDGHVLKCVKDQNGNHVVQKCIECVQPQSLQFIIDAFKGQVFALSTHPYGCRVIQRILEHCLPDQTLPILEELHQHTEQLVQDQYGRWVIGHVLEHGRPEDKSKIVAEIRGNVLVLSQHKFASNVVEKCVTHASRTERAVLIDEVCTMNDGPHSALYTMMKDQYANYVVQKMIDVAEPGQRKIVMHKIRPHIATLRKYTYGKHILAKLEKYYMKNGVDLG
In a few lines:
as §1

Another assay addresses T2, PUM1 PUF domain R6-VFV (Homo sapiens, UniProt Q14671 828-1176, N1043V;Y1044F;Q1047V).
T2 sequence: T1 sequence with R216V, W217F, G220V
In a few lines: as §1

The next assay concerns the target PUM1 PUF domain R3-DYV (Homo sapiens, UniProt Q14671 828-1176, C935D;R936Y;Q939V). In a few lines:
as §1

Another assay concerns the target T3, PUM1 PUF domain R6-WYR (Homo sapiens, UniProt Q14671 828-1176, N1043W;Q1047R).
T3 sequence: T1 sequence with R216W, W217Y, G220R
In a few lines: as §1

The next assay addresses PUM1 PUF domain R3-GWS (Homo sapiens, UniProt Q14671 828-1176, C935G;R936W;Q939S). Put shortly:
as §1

The next assay has as its target PUM1 PUF domain R5-IHR (Homo sapiens, UniProt Q14671 828-1176, C1007I;R1008H;Q1011R). In a few lines: as §1
The target of another assay is PUM1 PUF domain R5-KHV (Homo sapiens, UniProt Q14671 828-1176, C1007K;R1008H;Q1011V). Put shortly:
as §1

The target in the next assay is PUM1 PUF domain R5-DHI (Homo sapiens, UniProt Q14671 828-1176, C1007D;R1008H;Q1011I). In a few lines:
as §1

Changes are numbered by the printed parent chain.

As to “GGCUAGAACUAGUGGAUCCCCCGGCGCCCGGCGGCUCGAGCCCGGGUAAGUGUCAAUAGUCUGCAUGCCGCCGGGCGCCAUGCCUGCAGGUCGACUCUAGAAAACAUG”, the values for the binding signal with PUM1 PUF domain R5-KSC, in the assay with PUM1 PUF domain R5-KLT and with PUM1 PUF domain R5-RCS were 5.14 log2 enrichment (interaction score), 2.35 log2 enrichment (interaction score) and 3.59 log2 enrichment (interaction score), respectively.
For the sequence “GGCUAGAACUAGUGGAUCCCCCGGCGCCCGGCGGCUCGAGCCCGGGUAAGUGUAAAUCGUCUGCAUGCCGCCGGGCGCCAUGCCUGCAGGUCGACUCUAGAAAACAUG”, in the assay with PUM1 PUF domain R1-TTR, the binding signal is 4.01 log2 enrichment (interaction score).
As for “GGCUAGAACUAGUGGAUCCCCCGGCGCCCGGCGGCUCGAGCCCGGGUAAGUGUAAAUAGUCUGCAUGCCGCCGGGCGCCAUGCCUGCAGGUCGACUCUAGAAAACAUG”, the binding signal in the assay with PUM1 PUF domain R4-VGL is 3.22 log2 enrichment (interaction score); with PUM1 PUF domain R3-GCW, 1.82 log2 enrichment (interaction score); in the assay with PUM1 PUF domain R4-GRI, 3.58 log2 enrichment (interaction score); with PUM1 PUF domain R4-APA, 4.16 log2 enrichment (interaction score); with PUM1 PUF domain R6-RWG, 5.05 log2 enrichment (interaction score); with PUM1 PUF domain R6-VFV, 1.55 log2 enrichment (interaction score). Besides, the binding signal was 5.65 log2 enrichment (interaction score) with PUM1 PUF domain R3-DYV, 5.27 log2 enrichment (interaction score) in the assay with PUM1 PUF domain R6-WYR and 5.13 log2 enrichment (interaction score) in the assay with PUM1 PUF domain R3-GWS.
Take “GGCUAGAACUAGUGGAUCCCCCGGCGCCCGGCGGCUCGAGCCCGGGUAAGUGUUAAUAGUCUGCAUGCCGCCGGGCGCCAUGCCUGCAGGUCGACUCUAGAAAACAUG”: the binding signal with PUM1 PUF domain R5-IHR is 3.52 log2 enrichment (interaction score); in the assay with PUM1 PUF domain R5-KHV, 2.08 log2 enrichment (interaction score); with PUM1 PUF domain R5-KSC, 2.38 log2 enrichment (interaction score); in the assay with PUM1 PUF domain R5-RCS, 2.74 log2 enrichment (interaction score); with PUM1 PUF domain R5-DHI, 4.16 log2 enrichment (interaction score).

The values are drawn from PMC8384837, “Expanding the binding specificity for RNA recognition by a PUF domain”.
